The values below come from PubChem BioAssay (EPA / NIEHS).

Records with an inconclusive call do not appear. The source made the active and inactive calls. Rule for the calls, unless noted: active = hit-call score of the fitted dose curve at least 0.9, where 1 is the maximum; inactive = score below 0.9.

Read-out in assay [1]: E-selectin (Homo sapiens) (UniProt P16581)
The experiment in a line: BSK_SAg_Eselectin: BioMAP Diversity Plus: SAg Assay for Eselectin Biomarker Activity (AID 2283091). Particulars: primary human HUVEC with PBMC; actives raise or lower the signal. The gist of the method: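 E-selectin ELISA readout at 24 h post-dosing in human umbilical vein endothelial cell/PBMC co-culture; gain or loss of signal fitted relative to DMSO baseline.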

Read-out in assay [2]: Monokine induced gamma interferon (MIG), CXCL9 (gene 4283)
The experiment in a line: BSK_SAg_MIG: BioMAP Diversity Plus: SAg Assay for Monokine induced gamma interferon (MIG) Biomarker Activity (AID 2283092). Particulars: primary human HUVEC with PBMC; actives raise or lower the signal. The method, boiled down: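 Endothelial cells and PBMC were co-cultured, exposed to test chemicals, and sampled 24 h later. MIG was measured by ELISA, and responses were fitted in both directions relative to DMSO.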

The nature of assay [3]: BSK_SAg_PBMCCytotoxicity: PBMC Cytotoxicity Assessment in the BioMAP Diversity Plus: SAg Assay (AID 2283093).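 For AC50: PBMC superantigen activated with SEB plus TSST-1 one hour after compound addition.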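 Note: fitted both ways against DMSO so a hit may be loss or gain of signal.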 Particulars: primary human HUVEC with PBMC. The method, boiled down: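 PBMC viability by Alamar Blue reduction, fluorescence read at 546/580 nm after 6 h dye exposure. Cells were dosed 1 h before SEB plus TSST-1 activation (20 ng/mL final each), then held 90 h; endothelial/PBMC human co-culture.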

Read-out in assay [4]: Interleukin-8 (IL8), CXCL8 (gene 3576)
The experiment in a line: BSK_SAg_IL8: BioMAP Diversity Plus: SAg Assay for Interleukin-8 (IL8) Biomarker Activity (AID 2283094). Particulars: primary human HUVEC with PBMC; actives raise or lower the signal. The method, boiled down:
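Chemicals were dosed onto a human endothelial–PBMC co-culture, and IL-8 was quantified by ELISA after 24 h. Both increases and decreases were fitted relative to DMSO.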

Assay [5] is described as follows: BSK_SAg_Proliferation: Cell Proliferation Assessment in the BioMAP Diversity Plus: SAg Assay (AID 2283095).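 Note: relative cell number as total protein by SRB absorbance in sub-confluent culture.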 The following applies: primary human HUVEC with PBMC. The method, boiled down:
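Absorbance of sulforhodamine B at 560 nm reports total protein in a human vascular endothelial/PBMC co-culture after 96 h chemical exposure. Gain or loss of signal is fitted in both directions against DMSO.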

Assay [6] in a line: BSK_SAg_SRB: Viability Assessment in the BioMAP Diversity Plus: SAg Assay (AID 2283096).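 Note: cells read one day after compound addition; hits may be either gain or loss of signal compared with DMSO.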 The following applies: primary human HUVEC with PBMC. The gist of the method:
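Compounds were added to a human vascular co-culture of umbilical vein endothelium and PBMC. After 24 h, parallel cultures were fixed with 10% TCA, stained with 0.1% sulforhodamine B and read at 560 nm. Gain or loss of signal was fitted relative to DMSO.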

Assay [7] has as its target human CYP1A2, CYP1A2 (gene 1544) (UniProt P05177). The experiment in a line: NVS_ADME_hCYP1A2: NovaScreen (NVS) CYP450-related Enzyme Activity (ADME) Assay for human CYP1A2 (AID 2283102; active = hit-call score of the fitted dose curve at least 0.9, where 1 is the maximum;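 note: potency for inhibition since loss of fluorescence marks reduced CYP1A2 activity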). The method, boiled down:
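Fluorescence-intensity enzyme activity read-out, taken 0.5 h post-dosing, using insect-cell-derived recombinant CYP1A2 and specific fluorescent substrate. Acetonitrile served as negative control/baseline. Single-concentration duplicate screen at 10 uM, then concentration-response follow-up.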

Assay [8] addresses rat CYP1A2, Cyp1a2 (gene 24297) (UniProt P04799). Description: NVS_ADME_rCYP1A2: NovaScreen (NVS) CYP450-related Enzyme Activity (ADME) Assay for rat CYP1A2 (AID 2283115; active = hit-call score of the fitted dose curve at least 0.9, where 1 is the maximum). The gist of the method: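 Primary testing ran in duplicate at 10 uM, with actives re-tested across concentration series. Fluorescence intensity from substrate turnover by recombinant protein, measured 1 hour post-dosing, with signal loss scored against acetonitrile vehicle.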

Assay [9] deals with human CYP2C9, CYP2C9 (gene 1559) (UniProt P11712). Description: NVS_ADME_hCYP2C9: NovaScreen (NVS) CYP450-related Enzyme Activity (ADME) Assay for human CYP2C9 (AID 2283108; active = hit-call score of the fitted dose curve at least 0.9, where 1 is the maximum). The gist of the method:
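Recombinant human CYP2C9 expressed in SF9 cells, fluorogenic substrate, fluorescence read 0.75 h after dosing. Chemicals first run in duplicate at 10 uM, with actives followed in concentration series; loss of signal versus acetonitrile baseline.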

Assay [10] has as its target Cytochrome P450 2C19 (Homo sapiens) (UniProt P33261). Description: NVS_ADME_hCYP2C19: NovaScreen (NVS) CYP450-related Enzyme Activity (ADME) Assay for human CYP2C19 (AID 2283113; active = hit-call score of the fitted dose curve at least 0.9, where 1 is the maximum;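 for AC50: potency for inhibition seen as loss of fluorescent signal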). The gist of the method: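 Recombinant insect-cell-expressed enzyme, fluorescent substrate, 1 h after chemical addition, fluorescence intensity. Baseline = acetonitrile vehicle; activity scored as signal loss. Primary HTS single concentration 10 uM, duplicate; actives retested in concentration series.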

Assay [11] has as its target human CYP19A1, CYP19A1 (gene 1588) (UniProt P11511). Description: NVS_ADME_hCYP19A1: NovaScreen (NVS) CYP450-related Enzyme Activity (ADME) Assay for human CYP19A1 (AID 2283098; active = hit-call score of the fitted dose curve at least 0.9, where 1 is the maximum;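 for AC50: potency for inhibitors seen as loss of fluorescent enzyme signal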). The gist of the method: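 Fluorescence intensity read-out; activity taken as signal loss relative to acetonitrile vehicle. Extracted enzyme, specific substrate, no cells, 0.5 h exposure. Duplicate single-point screen at 10 uM, then concentration–response follow-up for actives.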

Assay [12] has as its target human CYP2D6, CYP2D6 (gene 1565) (UniProt P10635). The experiment in a line: NVS_ADME_hCYP2D6: NovaScreen (NVS) CYP450-related Enzyme Activity (ADME) Assay for human CYP2D6 (AID 2283107; active = hit-call score of the fitted dose curve at least 0.9, where 1 is the maximum). The method, boiled down:
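Fluorescence intensity read 1 h post-dosing; insect-cell-expressed recombinant protein with fluorogenic substrate, no cells. Activity is scored as signal loss relative to acetonitrile baseline, first at a single 10 uM concentration in duplicate, then as concentration series for confirmed actives.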

Assay [13] addresses human CYP2B6, CYP2B6 (gene 1555) (UniProt P20813). The experiment in a line: NVS_ADME_hCYP2B6: NovaScreen (NVS) CYP450-related Enzyme Activity (ADME) Assay for human CYP2B6 (AID 2283101; active = hit-call score of the fitted dose curve at least 0.9, where 1 is the maximum). The gist of the method:
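Cell-free recombinant enzyme assay with a fluorogenic substrate; fluorescence intensity read 1 hour after dosing. Loss of signal relative to acetonitrile negative control indicates inhibition. Primary screen run in duplicate at 10 uM, actives then tested in concentration series.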

The subject of assay [14] is rat CYP2B1, gene 24300. Description: NVS_ADME_rCYP2B1: NovaScreen (NVS) CYP450-related Enzyme Activity (ADME) Assay for rat CYP2B1 (AID 2283117; active = hit-call score of the fitted dose curve at least 0.9, where 1 is the maximum). The gist of the method:
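Cell-free fluorescence enzyme assay, recombinant rat CYP2B1, 0.75 h after dosing. Single-concentration duplicates at 10 uM preceded concentration series (max 20 uM) for actives; acetonitrile as negative-control baseline.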

In assay [15] the target is human CYP2C8, CYP2C8 (gene 1558) (UniProt P10632). The experiment in a line: NVS_ADME_hCYP2C8: NovaScreen (NVS) CYP450-related Enzyme Activity (ADME) Assay for human CYP2C8 (AID 2283104). The method, boiled down:
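Fluorescence readout of substrate turnover by recombinant CYP2C8 after 0.5 h, baseline acetonitrile. Single-concentration duplicate screen at 10 uM preceded singleton concentration series (max 20 uM) for compounds passing the inhibition threshold.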

For assay [16], the target named is rat CYP2A2, Cyp2a2 (gene 24895) (UniProt P15149). Description: NVS_ADME_rCYP2A2: NovaScreen (NVS) CYP450-related Enzyme Activity (ADME) Assay for rat CYP2A2 (AID 2283116; active = hit-call score of the fitted dose curve at least 0.9, where 1 is the maximum). The method, boiled down: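 Compounds first tested in duplicate at 10 uM, then in singleton concentration series up to 20 uM when over threshold. Activity of the recombinant enzyme read by fluorescence at 0.2 h, normalised to acetonitrile vehicle.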

Assay [17] has as its target human CYP2A6, CYP2A6 (gene 1548) (UniProt P11509). Description: NVS_ADME_hCYP2A6: NovaScreen (NVS) CYP450-related Enzyme Activity (ADME) Assay for human CYP2A6 (AID 2283099; active = hit-call score of the fitted dose curve at least 0.9, where 1 is the maximum). The gist of the method: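 Insect-cell-expressed human CYP2A6 enzyme activity measured by fluorescence intensity 0.5 hour post-dosing. Compounds screened at 10 uM in duplicate, then hits tested singly in concentration series (max 20 uM); acetonitrile baseline.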

Sequence of human CYP19A1, CYP19A1 (gene 1588) (P11511 whole entry, looked up): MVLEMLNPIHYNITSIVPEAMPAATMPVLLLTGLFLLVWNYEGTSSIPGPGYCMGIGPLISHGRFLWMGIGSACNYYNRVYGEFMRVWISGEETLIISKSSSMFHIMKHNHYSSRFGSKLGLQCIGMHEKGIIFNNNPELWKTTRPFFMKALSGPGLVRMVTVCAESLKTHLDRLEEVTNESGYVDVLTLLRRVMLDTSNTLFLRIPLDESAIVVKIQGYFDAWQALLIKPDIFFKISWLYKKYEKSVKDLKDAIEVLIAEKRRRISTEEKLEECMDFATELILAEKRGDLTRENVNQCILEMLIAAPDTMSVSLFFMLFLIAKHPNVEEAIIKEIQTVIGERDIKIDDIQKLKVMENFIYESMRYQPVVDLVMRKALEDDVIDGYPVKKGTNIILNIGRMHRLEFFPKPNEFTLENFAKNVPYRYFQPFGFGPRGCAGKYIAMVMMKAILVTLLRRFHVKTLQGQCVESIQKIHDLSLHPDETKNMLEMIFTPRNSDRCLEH
Sequence of human CYP2B6, CYP2B6 (gene 1555) (P20813 whole entry, looked up): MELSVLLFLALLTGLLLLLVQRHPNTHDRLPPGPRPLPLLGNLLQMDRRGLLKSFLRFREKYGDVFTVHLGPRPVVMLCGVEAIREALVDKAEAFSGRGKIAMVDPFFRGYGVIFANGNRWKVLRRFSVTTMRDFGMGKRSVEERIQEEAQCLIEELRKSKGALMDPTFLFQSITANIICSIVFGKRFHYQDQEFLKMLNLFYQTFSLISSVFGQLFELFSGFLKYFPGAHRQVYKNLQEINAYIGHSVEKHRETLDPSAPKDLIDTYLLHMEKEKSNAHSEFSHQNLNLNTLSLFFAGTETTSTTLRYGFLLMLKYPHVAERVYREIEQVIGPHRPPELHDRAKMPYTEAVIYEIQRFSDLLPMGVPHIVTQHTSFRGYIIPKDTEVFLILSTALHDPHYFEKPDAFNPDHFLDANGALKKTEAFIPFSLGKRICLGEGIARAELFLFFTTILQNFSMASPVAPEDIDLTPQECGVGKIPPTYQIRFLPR
Sequence of E-selectin (Homo sapiens) (P16581 whole entry, looked up): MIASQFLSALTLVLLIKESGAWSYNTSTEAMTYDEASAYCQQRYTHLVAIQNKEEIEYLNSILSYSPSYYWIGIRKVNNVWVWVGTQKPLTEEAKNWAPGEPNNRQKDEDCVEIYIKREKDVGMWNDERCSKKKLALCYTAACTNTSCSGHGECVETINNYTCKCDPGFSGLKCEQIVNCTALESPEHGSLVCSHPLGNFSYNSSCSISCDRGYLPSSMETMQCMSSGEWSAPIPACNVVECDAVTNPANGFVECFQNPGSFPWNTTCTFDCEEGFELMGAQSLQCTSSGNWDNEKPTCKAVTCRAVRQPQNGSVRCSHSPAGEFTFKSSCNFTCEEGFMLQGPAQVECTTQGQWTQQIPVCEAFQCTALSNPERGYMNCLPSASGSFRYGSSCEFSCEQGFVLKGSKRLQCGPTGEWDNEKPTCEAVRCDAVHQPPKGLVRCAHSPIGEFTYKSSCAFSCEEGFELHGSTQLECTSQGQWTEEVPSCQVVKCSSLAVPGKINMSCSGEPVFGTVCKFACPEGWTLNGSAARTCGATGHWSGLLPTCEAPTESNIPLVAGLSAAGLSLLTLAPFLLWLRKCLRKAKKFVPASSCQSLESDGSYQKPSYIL
Sequence of rat CYP1A2, Cyp1a2 (gene 24297) (P04799 whole entry, looked up): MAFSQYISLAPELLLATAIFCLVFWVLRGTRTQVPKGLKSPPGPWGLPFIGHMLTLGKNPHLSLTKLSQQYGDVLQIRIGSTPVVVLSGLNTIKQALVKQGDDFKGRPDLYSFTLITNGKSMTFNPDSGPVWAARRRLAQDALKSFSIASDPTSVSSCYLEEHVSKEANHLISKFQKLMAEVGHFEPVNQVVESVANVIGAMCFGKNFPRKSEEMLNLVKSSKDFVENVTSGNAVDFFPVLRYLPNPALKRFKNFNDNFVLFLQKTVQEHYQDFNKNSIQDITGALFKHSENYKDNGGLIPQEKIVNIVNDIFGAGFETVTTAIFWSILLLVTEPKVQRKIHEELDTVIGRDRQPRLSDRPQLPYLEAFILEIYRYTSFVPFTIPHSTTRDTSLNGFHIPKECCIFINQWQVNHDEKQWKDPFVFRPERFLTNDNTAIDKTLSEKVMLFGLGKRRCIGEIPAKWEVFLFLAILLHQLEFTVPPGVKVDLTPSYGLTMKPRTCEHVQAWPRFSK
Sequence of human CYP2D6, CYP2D6 (gene 1565) (P10635 whole entry, looked up): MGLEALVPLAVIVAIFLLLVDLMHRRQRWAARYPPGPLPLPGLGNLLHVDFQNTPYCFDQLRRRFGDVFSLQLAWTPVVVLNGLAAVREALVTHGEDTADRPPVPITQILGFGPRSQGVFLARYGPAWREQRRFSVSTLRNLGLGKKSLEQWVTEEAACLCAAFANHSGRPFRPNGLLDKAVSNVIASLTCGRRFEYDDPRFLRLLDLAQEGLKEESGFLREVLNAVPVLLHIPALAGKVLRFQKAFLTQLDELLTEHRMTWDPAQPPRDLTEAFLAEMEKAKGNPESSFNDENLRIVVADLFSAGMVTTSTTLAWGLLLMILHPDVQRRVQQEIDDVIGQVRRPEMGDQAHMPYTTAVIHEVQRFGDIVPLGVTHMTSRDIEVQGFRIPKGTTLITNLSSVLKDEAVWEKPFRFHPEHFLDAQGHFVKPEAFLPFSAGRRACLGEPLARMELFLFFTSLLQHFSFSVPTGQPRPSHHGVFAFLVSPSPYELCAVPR
Sequence of human CYP1A2, CYP1A2 (gene 1544) (P05177 whole entry, looked up): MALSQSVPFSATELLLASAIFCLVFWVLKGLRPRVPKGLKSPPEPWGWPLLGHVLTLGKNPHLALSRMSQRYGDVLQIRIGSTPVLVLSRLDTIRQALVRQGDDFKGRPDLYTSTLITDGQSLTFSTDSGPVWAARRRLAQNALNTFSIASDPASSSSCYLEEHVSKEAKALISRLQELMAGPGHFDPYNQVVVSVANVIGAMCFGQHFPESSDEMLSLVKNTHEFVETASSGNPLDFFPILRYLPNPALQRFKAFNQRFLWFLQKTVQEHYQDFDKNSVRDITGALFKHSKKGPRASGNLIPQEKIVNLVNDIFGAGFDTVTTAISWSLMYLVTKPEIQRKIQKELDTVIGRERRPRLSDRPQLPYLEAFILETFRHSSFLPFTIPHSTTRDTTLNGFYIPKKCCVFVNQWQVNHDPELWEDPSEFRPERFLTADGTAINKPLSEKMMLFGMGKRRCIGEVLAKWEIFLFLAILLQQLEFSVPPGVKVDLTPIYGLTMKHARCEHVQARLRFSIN
Sequence of human CYP2C9, CYP2C9 (gene 1559) (P11712 whole entry, looked up): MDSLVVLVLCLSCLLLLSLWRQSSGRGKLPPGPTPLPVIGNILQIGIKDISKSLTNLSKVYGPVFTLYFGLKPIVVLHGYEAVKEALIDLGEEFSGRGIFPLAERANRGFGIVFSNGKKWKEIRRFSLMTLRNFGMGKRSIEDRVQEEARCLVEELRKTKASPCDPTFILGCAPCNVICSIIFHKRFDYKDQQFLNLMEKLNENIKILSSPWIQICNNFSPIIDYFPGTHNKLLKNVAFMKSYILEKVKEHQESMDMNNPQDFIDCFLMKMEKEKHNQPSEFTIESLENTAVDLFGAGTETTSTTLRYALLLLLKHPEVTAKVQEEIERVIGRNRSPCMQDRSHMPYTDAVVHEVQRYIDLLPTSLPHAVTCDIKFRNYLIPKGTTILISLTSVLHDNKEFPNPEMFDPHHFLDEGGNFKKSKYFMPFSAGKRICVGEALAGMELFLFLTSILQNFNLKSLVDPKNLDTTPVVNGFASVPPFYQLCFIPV
Sequence of rat CYP2A2, Cyp2a2 (gene 24895) (P15149 whole entry, looked up): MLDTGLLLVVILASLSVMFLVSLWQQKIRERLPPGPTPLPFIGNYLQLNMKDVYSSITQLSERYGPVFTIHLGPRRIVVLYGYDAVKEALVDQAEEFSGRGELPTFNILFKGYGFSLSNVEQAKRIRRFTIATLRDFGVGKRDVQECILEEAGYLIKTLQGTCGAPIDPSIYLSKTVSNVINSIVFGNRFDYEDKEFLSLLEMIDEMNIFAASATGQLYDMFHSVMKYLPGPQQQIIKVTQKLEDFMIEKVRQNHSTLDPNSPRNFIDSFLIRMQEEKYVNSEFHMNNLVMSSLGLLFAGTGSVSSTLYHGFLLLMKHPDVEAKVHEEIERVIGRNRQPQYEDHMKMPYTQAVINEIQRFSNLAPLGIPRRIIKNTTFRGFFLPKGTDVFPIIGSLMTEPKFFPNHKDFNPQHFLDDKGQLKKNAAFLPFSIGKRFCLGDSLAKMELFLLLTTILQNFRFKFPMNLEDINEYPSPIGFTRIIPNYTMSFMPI
Sequence of human CYP2A6, CYP2A6 (gene 1548) (P11509 whole entry, looked up): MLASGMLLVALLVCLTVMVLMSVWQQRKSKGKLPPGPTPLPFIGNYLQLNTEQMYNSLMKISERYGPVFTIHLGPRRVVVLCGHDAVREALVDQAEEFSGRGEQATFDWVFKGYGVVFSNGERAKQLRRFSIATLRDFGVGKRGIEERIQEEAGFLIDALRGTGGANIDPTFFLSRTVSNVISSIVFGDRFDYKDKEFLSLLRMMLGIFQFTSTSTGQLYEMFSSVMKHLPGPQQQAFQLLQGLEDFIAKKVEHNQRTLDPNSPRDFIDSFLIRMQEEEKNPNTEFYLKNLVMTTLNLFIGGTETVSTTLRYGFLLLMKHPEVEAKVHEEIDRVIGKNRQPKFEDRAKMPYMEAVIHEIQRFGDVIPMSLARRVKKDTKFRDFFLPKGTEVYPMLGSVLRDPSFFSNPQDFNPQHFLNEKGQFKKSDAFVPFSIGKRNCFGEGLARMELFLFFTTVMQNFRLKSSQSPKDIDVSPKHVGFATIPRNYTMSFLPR

For the compound `CCC(=O)Nc1ccc(Cl)c(Cl)c1`, the result in assay [1], in assay [2], in assay [3], in [4], in [5] and in assay [6] was inactive. The compound was classed as inactive in assay [8]. In addition, the AC50 in [7] was 2.03 µM (active).
Consider `COc1cccc(C(=O)NN(C(=O)c2cc(C)cc(C)c2)C(C)(C)C)c1C`, for which the outcome in assay [1], in assay [2], in assay [3], in [4], in assay [5] and in assay [6] was inactive. In addition, the result in assay [9] was inactive. The AC50 in assay [10] is 2.58 µM (active).
Regarding `CNc1cnn(-c2cccc(C(F)(F)F)c2)c(=O)c1Cl`, the AC50 in [1] is 19.2 µM (active); in assay [3] it was 7.99 µM (active); in [4], 10.9 µM (active); in assay [7], 5.43 µM (active); in assay [10], 4.35 µM (active). Further, the outcome in assay [2], in assay [5], in assay [6], in assay [11] and in [8] was inactive.
As to `CCCSP(=O)(OCC)SCCC`, the outcome in assay [1], in assay [2], in assay [3], in [4], in assay [5] and in [6] was inactive. Also, the compound was classed as inactive in assay [11]. In addition, in assay [12], the AC50 is 7.87 µM (active).
As for `CCc1cccc(CC)c1N(COC)C(=O)CCl`, the AC50 was 14.2 µM (active) in assay [1]; 23.6 µM (active) in assay [5]; 20 µM (active) in [6]; 1.58 µM (active) in assay [13]; 6.1 µM (active) in [10]; 3.44 µM (active) in assay [14]. The result in assay [2], in [3] and in assay [4] was inactive.
As for `CCOP(=O)(SC(C)CC)N1CCSC1=O` (centres undefined), the result in assay [1], in assay [2], in [3], in [5] and in assay [6] was inactive. In addition, the concentration at half-maximal activity (AC50) in assay [10] is 6.44 µM (active).
As to `CCCCOC(=O)[C@@H](C)Oc1ccc(Oc2ccc(C#N)cc2F)cc1`, the result in [1], in [2], in assay [3], in assay [4], in assay [5] and in [6] was inactive. For the same compound, in [10], the AC50 is 10 µM (active).
In the case of `CCNc1nc(Cl)nc(NC(C)(C)C#N)n1`, the AC50 in assay [1] was 4.59 µM (active). The outcome in assay [2], in [3], in assay [4], in [5], in [6] and in assay [15] was inactive.
With `COc1ccc(C(=CC(=O)N2CCOCC2)c2ccc(Cl)cc2)cc1OC`, the AC50 in [1] is 5.93 µM (active); in [2], 25 µM (active); in assay [3] it was 9.07 µM (active); in assay [4], 8.93 µM (active); in assay [5], 12.9 µM (active); in assay [11] it was 4.42 µM (active). In assay [10], the half-maximal activity concentration (AC50) is 7.59 µM (active). Further, the result in assay [6] was inactive.
On to `CCOP(=O)(OCC)Oc1cc(C)nc(C(C)C)n1`, for which the result in assay [1], in assay [2], in assay [3], in assay [4], in [5] and in assay [6] was inactive. Moreover, in [11], the outcome was inactive. Further, in assay [10], the AC50 was 10 µM (active).
In the case of `COP(=O)(OC)SCn1c(=O)oc2cc(Cl)cnc21`, the AC50 in assay [1] is 20 µM (active); in assay [5], 12.2 µM (active); in assay [6], 13.4 µM (active); in assay [13] it was 9 µM (active); in [10], 4.57 µM (active). For the same compound, the outcome in assay [2], in assay [3] and in assay [4] was inactive.
Turning to `CCC(=NOC/C=C/Cl)C1=C(O)CC(C2CCOCC2)CC1=O` (centres undefined), the outcome in assay [1], in [2], in [3], in assay [4], in assay [5] and in [6] was inactive. In addition, the result in assay [9] and in assay [16] was inactive.
Regarding `CC(C)[C@H](C(=O)O[C@H](C#N)c1cccc(Oc2ccccc2)c1)c1ccc(Cl)cc1`, the AC50 in assay [1] was 12.3 µM (active); in [3] it was 4.84 µM (active); in [5] it was 12 µM (active); in assay [10], 8.22 µM (active). Also, the outcome in assay [2], in assay [4], in assay [6] and in assay [11] was inactive.
Take `CCCCSP(=O)(SCCCC)SCCCC`: the result in assay [1], in [2], in assay [12] and in assay [10] was inactive. The AC50 in assay [3] is 34.8 µM (active); in [4], 25.9 µM (active); in [5], 36.2 µM (active); in assay [6] it was 22.5 µM (active); in assay [7] it was 8.52 µM (active).
As to `Nc1c(Cl)cc([N+](=O)[O-])cc1Cl`, the AC50 in [1] is 10.1 µM (active); in [17], 2.05 µM (active); in assay [13], 3.48 µM (active); in assay [7], 2.28 µM (active); in [16], 0.113 µM (active). For the same compound, the outcome in [2], in assay [3], in assay [4], in [5], in [6] and in [12] was inactive. The outcome in assay [10] and in [14] was inactive.
Regarding `CCOP(=O)(NC(C)C)Oc1ccc(SC)c(C)c1` (centres undefined), the outcome in assay [1], in assay [2], in assay [3], in [4], in assay [5] and in [6] was inactive. The call in [8] was inactive. The AC50 was 4.84 µM (active) in assay [7] and 5.92 µM (active) in [10].
